Rows were chosen to be rich in hits. Some 9% of all compounds tested hit in one or more screens of this group.
PLK1 PBD block = blocks phosphopeptide binding to human PLK1 polo-box domain | P53350 | Plk1 PBD binding of FITC phosphopeptide, fluorescence polarization | Potency, µM, usual class: inhibitors | hit rate 2.8% among 360,000 | AID 720504; note: series mostly up to about 57 µM; nearly all actives have a fitted effect of over 65% in size
BAZ2B inh = inhibitors of human BAZ2B bromodomain; AlphaScreen BAZ2B-H3K14Ac peptide displacement; Potency, µM (series often up to 114 µM), most hits filed as inhibitors; hit rate 4.4% among 360,000; note: nearly all actives have a fitted effect of over 60% in size
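Complex of BAZ2B and biotin-H3K14Ac (50 nM apiece) forms over 30 min at RT, then faces library compounds up to 110 uM for another 30 min; AlphaScreen beads added, 20 min dark incubation, luminescence read.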
G9a inh = G9a (human) methyltransferase inhibition. Q96KQ7. G9a H3K9 monomethylation, AlphaScreen, 2 h. Potency, µM (highest dose often 102 µM), actives largely listed as inhibitors. hit rate 8.8% among 350,000. AID 504332; note: nearly all actives have a fitted effect of over 75% in size
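Enzyme 20 nM + cpd, 15 min RT; add b-H3K9 pep 500 nM / SAM 20 uM; 2 h RT; anti-H3K9me1 Ab 0.5 ug/mL + SA donor / anti-rabbit acceptor beads 20 ug/mL each, 10 min; AlphaScreen read.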
12-LOX inh = inhibitors of human 12S-lipoxygenase ALOX12 | P18054 | purified 12hLO, xylenol orange hydroperoxide absorbance | Potency, µM (titrated, usually from 108 µM), usual class: inhibitors | hit rate 1.1% among 580,000 | AID 1671190
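Hydroperoxide product was detected by ferrous iron/xylenol orange as the 573 to 405 nm absorbance ratio. Arachidonic acid at 40 uM (final) was turned over for 30 min at room temperature by 150 nM human 12hLO, pH 7.0 Hepes buffer, after 15 min compound preincubation.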
JMJD2A Tudor = blocks the human JMJD2A Tudor domain | O75164 | AlphaScreen JMJD2A-Tudor / H3K4me3 peptide binding | Potency, µM (titrated, usually from 114 µM), most hits filed as inhibitors | hit rate 4.4% among 390,000; note: nearly all actives have a fitted effect of over 50% in size
HP1b binding inh = blocks HP1-beta chromodomain binding to methylated histone tails; AID 540317; AlphaScreen HP1-beta / biotin-H3K9me3 peptide binding; P83916; hit rate 0.56% among 390,000; Potency, µM (doses to about 114 µM), hits mostly inhibitors; note: nearly all actives have a fitted effect of over 70% in size
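AlphaScreen: HP1-beta (50 nM) preformed 30 min with biotin-H3(1-18)K9me3 peptide (50 nM) in PBS pH 7.4, 0.01% Tween-20. Compound added for 30 min at RT, then streptavidin donor/nickel chelate acceptor beads (10 ug/mL) for 30 min.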
Large screens that a line does not name were inactive; ! = repeats disagree. Calls come from the whole dose curve; as a rule, active = well fitted curve in the direction sought with a large enough effect; inconclusive = small, poorly fitted or top-dose-only effect, or another doubt; inactive = no such curve, though single readings can be large; an effect the other way counts as inactive or inconclusive.

Nn1c(Cc2ccc(Br)cc2)n[nH]c1=S	PLK1 PBD block 12µM, BAZ2B inh inconclusive, G9a inh 2.2µM, 12-LOX inh 28µM, JMJD2A Tudor 7.1µM, HP1b binding inh inconclusive
CC(=O)c1c(C)[nH]c(C(=O)Nc2ccc(Cl)cc2)c1C	none
CC(C(=O)O)c1ccc(/C=C2\CCCCC2=O)cc1 (configuration not stated)	none (no result: PLK1 PBD block, BAZ2B inh, G9a inh, JMJD2A Tudor, HP1b binding inh)
Cc1ccc(CCC(=O)Nc2ccc(CC(=O)O)cc2)o1	PLK1 PBD block 12µM, G9a inh 56µM, JMJD2A Tudor inconclusive
O=C1CCC2(CNC(=O)c3ccncc3)CCCC=C2N1 (configuration not stated)	none (no result: PLK1 PBD block, BAZ2B inh, G9a inh, JMJD2A Tudor, HP1b binding inh)
COc1ccc(/C=C2\CCc3c2nc2ccccc2c3C(=O)O)cc1OC	G9a inh inconclusive, 12-LOX inh inconclusive
Oc1ccc(/C=N/N=C/c2ccc(O)c(O)c2)cc1O	BAZ2B inh 10µM, G9a inh 35µM, 12-LOX inh 1.1µM, JMJD2A Tudor 7.9µM
O=C(/C(=N/N=C/c1ccc(O)c(O)c1)c1ccccc1)c1ccccc1	BAZ2B inh 40µM, G9a inh 32µM, 12-LOX inh 40µM, JMJD2A Tudor 25µM, HP1b binding inh inconclusive
CC(C)Cc1csc(=S)[nH]1	PLK1 PBD block inconclusive, 12-LOX inh inconclusive, JMJD2A Tudor 3.98µM (no result: BAZ2B inh, G9a inh)
COc1ccc(C2CC(=O)C(C=NCCN3CCNCC3)=C(O)C2)cc1OC (configuration not stated)	none (no result: PLK1 PBD block, BAZ2B inh, 12-LOX inh, JMJD2A Tudor, HP1b binding inh)
Nc1sc(-c2ccccc2)cc1C(=O)O	BAZ2B inh inconclusive (no result: PLK1 PBD block, 12-LOX inh, JMJD2A Tudor, HP1b binding inh)
Cc1ccc2nc3c(c(C(=O)O)c2c1)CCC3	G9a inh 50.1µM
O=C1/C(=C\c2ccc(O)cc2)SC(=S)N1c1cccnc1	BAZ2B inh inconclusive, G9a inh 32µM, JMJD2A Tudor inconclusive
COc1ccc(S(=O)(=O)N2CCC(N3CCN(Cc4ccccc4)CC3)CC2)cc1	BAZ2B inh 25.1µM, G9a inh 22.4µM, 12-LOX inh inconclusive, JMJD2A Tudor 5.62µM, HP1b binding inh inconclusive
CCOC(=O)C(C(C)=O)c1c(Br)c(O)c(O)c2c(C(=O)c3ccc(C)cc3)coc12 (configuration not stated)	BAZ2B inh 40µM, G9a inh inconclusive, 12-LOX inh inconclusive, JMJD2A Tudor inconclusive, HP1b binding inh inconclusive
Cc1cc(C(F)(F)F)nn1Cc1n[nH]c(=S)n1-c1ccc(Cl)cc1	G9a inh 1.58µM, 12-LOX inh inconclusive
O=C(O)c1c2c(nc3ccccc13)/C(=C/c1ccccc1[N+](=O)[O-])CCC2	BAZ2B inh inconclusive, G9a inh inconclusive, 12-LOX inh inconclusive
COc1cccc(-n2c(CCn3nc(C)c([N+](=O)[O-])c3C)n[nH]c2=S)c1	G9a inh 25.1µM, JMJD2A Tudor 11.2µM, HP1b binding inh inconclusive
COc1ccc2oc(=O)c(C(=O)NCCc3c(C)[nH]c4ccc(OC)cc34)cc2c1	none (no result: PLK1 PBD block, BAZ2B inh, G9a inh, JMJD2A Tudor, HP1b binding inh)
COc1ccc(N2C(=O)[C@@H]3[C@H](C2=O)[C@H]2C=CC=NN2[C@@H]3C(=O)Nc2ccc(Cl)cc2)cc1	G9a inh 7.08µM, 12-LOX inh inconclusive, JMJD2A Tudor inconclusive
Cc1cc(N2CCN(c3ccccc3Cl)CC2)n2cc(-c3ccccc3)nc2n1	BAZ2B inh inconclusive, G9a inh 50µM, JMJD2A Tudor inconclusive
COc1cc(-c2nc3ccc4ccccc4c3c3c2CCC3)cc(OC)c1OC	12-LOX inh inconclusive
O=S(=O)(O)C1CCNCC1	none (no result: PLK1 PBD block, 12-LOX inh, JMJD2A Tudor, HP1b binding inh)
Nc1ccc2cc3ccc(N)cc3nc2c1	G9a inh 28µM, 12-LOX inh inconclusive (no result: PLK1 PBD block, BAZ2B inh, JMJD2A Tudor, HP1b binding inh)
Cc1cccc(C)c1NC(=O)Cn1nnc(C(=O)NCc2ccc(F)cc2)c1N	none (no result: PLK1 PBD block)
Cc1ccc2nc(C(C)(C)C)c(Cc3ccsc3)n2c1	12-LOX inh 6.3µM (no result: BAZ2B inh, G9a inh, JMJD2A Tudor, HP1b binding inh)
CSc1ccc(C(=S)N2CCN(C(c3ccccc3)c3ccccc3)CC2)cc1	PLK1 PBD block 13µM, G9a inh 10µM
CCn1c(SCC(=O)Nc2ccc(C(C)=O)cc2)nc2nc3c(cc2c1=O)COC(C)(C)C3	G9a inh inconclusive
OCCNc1c2ccccc2nc2c(F)c(F)c(F)c(F)c12	none
C[C@H]1CN([C@@H](C)CO)C(=O)CCCn2nncc2CO[C@H]1CN(C)S(=O)(=O)c1cccc(F)c1	12-LOX inh inconclusive (no result: BAZ2B inh, G9a inh, JMJD2A Tudor, HP1b binding inh)
O=C1c2ccccc2C2=Nc3ccccc3SC(c3cccc(F)c3)C12 (configuration not stated)	BAZ2B inh 28.2µM, G9a inh inconclusive, JMJD2A Tudor 22.4µM, HP1b binding inh 28.2µM
CC1CCCN(C(=O)C2CCN(CC(C)c3ccccc3)CC2)C1 (configuration not stated)	G9a inh inconclusive, JMJD2A Tudor 3.5µM, HP1b binding inh inconclusive
C=CCC1Cc2c(cccc2[N+](=O)[O-])C(CC=C)N1 (configuration not stated)	BAZ2B inh inconclusive, G9a inh 50.1µM, 12-LOX inh inconclusive, JMJD2A Tudor inconclusive
O=C(CNC(=O)N1CC(=O)Nc2ccccc21)NCc1ccccc1	none
O=C(O)/C=C/C(=O)Nc1ccccc1SC(F)(F)C(F)(F)C(F)(F)F	G9a inh 45µM, JMJD2A Tudor inconclusive
CC(=O)Nc1cccc(NC(=O)c2ccc3c(c2)CCN3S(=O)(=O)c2ccccc2)c1	none
C[C@@H]1CCCCO[C@H](CN(C)C(=O)Cc2ccccc2)[C@H](C)CN([C@@H](C)CO)C(=O)c2cc(NC(=O)Nc3ccc(F)cc3)ccc2O1	12-LOX inh inconclusive (no result: BAZ2B inh, G9a inh, JMJD2A Tudor, HP1b binding inh)
Cc1[nH]n(S(=O)(=O)Cc2ccccc2)c(=O)c1N=Nc1ccccc1Cl	G9a inh 50.1µM, 12-LOX inh inconclusive, JMJD2A Tudor inconclusive (no result: BAZ2B inh)
CCOC(=O)c1c(NC(=O)/C=C/c2ccc(C)o2)sc(C)c1C	PLK1 PBD block 27µM, G9a inh 8.9µM, 12-LOX inh inconclusive, HP1b binding inh inconclusive
CCOC(=O)c1[nH]c2ccc(OC)cc2c1NC(=O)c1nonc1C	none
Cc1cc(NC(=O)COC(=O)c2cc3c(s2)CCC(C)C3)no1 (configuration not stated)	12-LOX inh inconclusive
COc1cc(/C=C/C(=O)OCC(=O)NCc2ccco2)ccc1OC(F)F	G9a inh 40µM
COc1ccc(N2CCN(C(=O)c3noc4c3CCCCC4)CC2)cc1	G9a inh inconclusive (no result: PLK1 PBD block)
c1ccc(SCc2nc(-c3ccncc3)no2)cc1	PLK1 PBD block 13µM
O=C(Nc1nnc(-c2ccccc2SCc2ccccc2F)s1)Nc1ccccc1F	none
N#CCC(=O)NCC1(c2ccccc2)CCCC1	none
O=C(CSS(=O)(=O)O)N1CCN(C(=O)c2ccoc2)CC1	PLK1 PBD block inconclusive, G9a inh 20µM
Cc1cccnc1-c1cccc2c1OC(CNC(=O)C1CCCc3c1[nH]c1ccccc31)C2 (configuration not stated)	none (no result: PLK1 PBD block, BAZ2B inh, G9a inh, JMJD2A Tudor, HP1b binding inh)
CCOc1ccccc1N1CCN(c2ncnc3scc(-c4ccc(OC)cc4)c23)CC1	BAZ2B inh inconclusive (no result: G9a inh)
CCC1=NN2C(=N)/C(=C\c3ccc(OCCOc4ccc(NC(C)=O)cc4)cc3)C(=O)N=C2S1	PLK1 PBD block inconclusive
FC(F)(F)c1ccnc(NCc2ccc(Cl)cc2)n1	none
CCNc1nc(SCC(=O)Nc2ccccc2)nc(N2CCOCC2)n1	none
CC(C)OC(=O)C(C)Nc1n[nH]c(=S)[nH]c1=O (configuration not stated)	G9a inh 45µM
Cc1ccccc1N1CCN(CC(=O)Nc2nc(C)c(C(=O)N(C)C)s2)CC1	JMJD2A Tudor inconclusive
